# Results from PubChem BioAssay.
# Active and inactive are the calls of the source.
# Assays:
# [1] = E. coli DRC41 culture turbidity changes, primary screen, E. coli filamentation inducer project, strain DRC41, OD650, 48 h (AID 1152);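 also: E. coli MC1000 strain DRC41 lacking acrAB efflux pump and sulA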; details: E. coli DRC41 (acrAB sulA), higher = more signal, called active from +8 up or from −8 down
# [2] = small-molecule binders of probe aLefty1, primary screen, biochemical, small-molecule microarray, 635/667 nm fluorescence (AID 1153); details: higher = more signal;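 also: score merges spot fluorescence with signal-to-noise ratio from the scanned slide images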
# [3] = PSAC antagonists in infected red cells, primary screen, cell-based, P. falciparum Indochina, OD700, 1 h (AID 1154); details: P. falciparum Indochina infected RBC osmotic lysis, higher = more signal, called active from +8 up or from −8 down
# [4] = PSAC antagonists in infected red cells, primary screen, cell-based, P. falciparum Indochina, OD700, 2 h (AID 1155);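 also: lysis reports solute entry through the parasite surface anion channel PSAC; channel blockers reduce lysis of infected cells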; details: P. falciparum Indochina infected erythrocytes, osmotic lysis OD700; higher = more signal, called active from +8 up or from −8 down
# [5] = osmotic lysis modulators in infected erythrocytes, primary screen, PSAC antagonist project, cell-based, P. falciparum Indochina, OD700, 3 h (AID 1156); details: higher = more signal, called active from +8 up or from −8 down
# [6] = PSAC antagonists in infected red cells, primary screen, cell-based, P. falciparum Indochina, OD700, 18 h (AID 1157); details: P. falciparum Indochina infected erythrocytes, osmotic lysis OD700, 18 h; higher = more signal, called active from +8 up or from −8 down
# [7] = modulators of S6 phosphorylation in cells, primary screen, cell-based, A549, cytoblot, luminescence, serum-stimulated (AID 1158); details: A549 phospho-S6 cytoblot, 5 h, higher = more signal;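 also: serum-stimulated A549 lung adenocarcinoma cells; signal is phosphorylated S6 detected by cytoblot immunostaining with HRP secondary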
# [8] = target: NADPH oxidase 2 (Homo sapiens) (UniProt P04839); experiment: NOX2-dependent H2O2 signal modulators, primary screen, NOX inhibitor project, cell-based, HEK293-NOX2, PMA-stimulated, Amplex Red fluorescence (AID 1159); details: 45 min, higher = more signal, called active from +8 up or from −8 down; also: test concentration not given here
# [9] = target: NADPH oxidase 4 (Homo sapiens) (UniProt Q9NPH5); experiment: NOX4-dependent H2O2 signal modulators, primary screen, NOX inhibitor project, cell-based, HEK293-NOX4, tetracycline-induced, Amplex Red fluorescence (AID 1160); details: 45 min, higher = more signal, called active from +8 up or from −8 down
# [10] = target: NADPH oxidase 5 (Homo sapiens) (UniProt Q96PH1); experiment: NOX5-dependent H2O2 signal modulators, primary screen, NOX inhibitor project, cell-based, HEK293-NOX5, Amplex Red fluorescence (AID 1161); details: HEK293-NOX5, ionomycin, 45 min, higher = more signal
# [11] = A549 cell viability effects, profiling panel, calcein-AM fluorescence, 48 h, basal (AID 1162); details: higher = more signal; also: test concentration not given here
# [12] = adipocyte viability effects, profiling panel, cell-based, 3T3-L1 adipocytes, calcein-AM fluorescence, 48 h, basal (AID 1163); details: 3T3-L1 adipocytes viability, higher = more signal; also: test concentration not given here
# [13] = HepG2 cell viability effects, profiling panel, calcein-AM fluorescence, 48 h, basal (AID 1164); details: higher = more signal; also: test concentration not given here
# [14] = MM1S cell viability effects, profiling panel, calcein-AM fluorescence, 48 h, basal (AID 1165); details: higher = more signal;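 also: viability of MM1S multiple myeloma cells under basal unstimulated conditions; test concentration not given here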
# [15] = basal RPMI8226 viability, no added stimulus, profiling panel, cell-based, calcein-AM fluorescence, 48 h, PK04 Diversity Set (AID 1166); details: RPMI8226 myeloma viability, higher = more signal;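 also: cells grown under basal conditions without added stimulus; test concentration not given here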
# [16] = basal HepG2 mitochondrial membrane potential changes, profiling panel, cell-based, JC-1 fluorescence, 24 h, 100 nL compound (AID 1167); details: higher = more signal; also: test concentration not given here
# [17] = basal 3T3-L1 adipocyte mitochondrial potential changes, profiling panel, cell-based, JC-1 fluorescence, 3T3-L1 adipocytes, 24 h, 100 nL compound (AID 1168); details: JC-1 mitochondrial fluorescence, higher = more signal, called active from +8 up or from −8 down; also: test concentration not given here
# [18] = basal RPMI8226 mitochondrial membrane potential changes, profiling panel, cell-based, JC-1 fluorescence, 24 h, 100 nL compound (AID 1169); details: RPMI8226 myeloma, JC-1 mitochondrial potential fluorescence, higher = more signal; also: test concentration not given here
# [19] = basal MM1S mitochondrial membrane potential changes, profiling panel, cell-based, JC-1 fluorescence, 24 h, 100 nL compound (AID 1170); details: higher = more signal; also: test concentration not given here
# [20] = A549 lung cancer cell viability effects, profiling panel, resazurin fluorescence, 24 h, PK04 Diversity Set (AID 1171); details: higher = more signal, called active from +8 up or from −8 down; also: test concentration not given here
# Chain of NADPH oxidase 2 (Homo sapiens) (P04839 whole entry, looked up): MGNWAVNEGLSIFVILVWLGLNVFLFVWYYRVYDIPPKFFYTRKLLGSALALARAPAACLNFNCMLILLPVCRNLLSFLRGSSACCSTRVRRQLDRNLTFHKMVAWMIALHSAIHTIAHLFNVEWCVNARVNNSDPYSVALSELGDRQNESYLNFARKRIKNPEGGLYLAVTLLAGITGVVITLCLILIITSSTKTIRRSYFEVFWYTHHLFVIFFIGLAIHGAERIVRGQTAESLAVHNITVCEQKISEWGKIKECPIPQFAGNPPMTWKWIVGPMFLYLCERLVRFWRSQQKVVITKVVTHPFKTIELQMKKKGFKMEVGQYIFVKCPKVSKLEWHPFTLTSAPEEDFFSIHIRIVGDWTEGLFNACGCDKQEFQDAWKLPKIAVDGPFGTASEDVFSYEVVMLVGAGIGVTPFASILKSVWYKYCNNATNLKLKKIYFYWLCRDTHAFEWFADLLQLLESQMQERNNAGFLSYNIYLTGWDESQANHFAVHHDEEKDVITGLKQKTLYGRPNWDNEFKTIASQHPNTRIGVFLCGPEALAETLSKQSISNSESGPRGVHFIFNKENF
# Chain of NADPH oxidase 4 (Homo sapiens) (Q9NPH5 whole entry, looked up): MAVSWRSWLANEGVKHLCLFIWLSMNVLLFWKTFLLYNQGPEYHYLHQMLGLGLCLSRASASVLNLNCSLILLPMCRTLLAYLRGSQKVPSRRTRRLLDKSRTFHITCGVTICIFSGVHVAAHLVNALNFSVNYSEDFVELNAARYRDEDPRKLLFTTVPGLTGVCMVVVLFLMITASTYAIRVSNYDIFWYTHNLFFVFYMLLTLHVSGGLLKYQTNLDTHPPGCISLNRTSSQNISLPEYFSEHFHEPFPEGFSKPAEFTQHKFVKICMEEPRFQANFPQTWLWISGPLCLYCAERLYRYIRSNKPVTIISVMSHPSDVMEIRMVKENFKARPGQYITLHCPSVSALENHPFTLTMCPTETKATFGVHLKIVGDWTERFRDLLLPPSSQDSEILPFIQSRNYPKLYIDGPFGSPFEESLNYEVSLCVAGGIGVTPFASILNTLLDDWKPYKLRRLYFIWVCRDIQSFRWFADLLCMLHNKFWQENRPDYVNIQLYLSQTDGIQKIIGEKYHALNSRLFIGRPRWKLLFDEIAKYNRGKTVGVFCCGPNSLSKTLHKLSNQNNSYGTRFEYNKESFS
# Chain of NADPH oxidase 5 (Homo sapiens) (Q96PH1 whole entry, looked up): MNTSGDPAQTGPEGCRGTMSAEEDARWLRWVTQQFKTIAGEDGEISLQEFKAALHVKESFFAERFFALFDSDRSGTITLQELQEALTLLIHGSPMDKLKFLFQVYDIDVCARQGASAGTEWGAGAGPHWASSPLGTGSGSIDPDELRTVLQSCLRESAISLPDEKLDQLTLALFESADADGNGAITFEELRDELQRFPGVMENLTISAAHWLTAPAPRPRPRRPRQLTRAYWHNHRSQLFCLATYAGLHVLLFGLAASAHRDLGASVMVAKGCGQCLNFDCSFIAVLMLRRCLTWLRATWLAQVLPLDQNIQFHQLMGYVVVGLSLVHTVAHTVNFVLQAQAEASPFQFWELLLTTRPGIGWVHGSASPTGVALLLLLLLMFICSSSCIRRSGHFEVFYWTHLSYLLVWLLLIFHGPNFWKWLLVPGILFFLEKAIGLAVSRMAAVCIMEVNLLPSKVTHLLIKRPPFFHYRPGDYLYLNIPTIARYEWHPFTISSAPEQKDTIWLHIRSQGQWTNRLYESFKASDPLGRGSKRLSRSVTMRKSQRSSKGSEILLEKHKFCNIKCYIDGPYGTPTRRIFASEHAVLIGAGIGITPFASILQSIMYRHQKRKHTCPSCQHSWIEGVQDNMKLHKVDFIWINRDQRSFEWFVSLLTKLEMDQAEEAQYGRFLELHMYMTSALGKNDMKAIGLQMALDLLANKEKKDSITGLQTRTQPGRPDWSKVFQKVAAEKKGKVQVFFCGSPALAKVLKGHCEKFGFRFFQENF
SMILES,z-score [1],composite z-score [2],z-score [3],z-score [4],z-score [5],z-score [6],z-score [7],z-score [8],z-score [9],z-score [10],z-score [11],z-score [12],z-score [13],z-score [14],z-score [15],z-score [16],z-score [17],z-score [18],z-score [19],z-score [20]
C=CCNC(=O)[C@H]1[C@@H]2C(=O)O[C@@H](c3ccccc3)[C@@H](c3ccccc3)N2[C@@H](c2ccc(OCCO)cc2)[C@]12C(=O)N(C(=O)OCCOC)c1ccc(C#CCNC(N)=O)cc12,0.33 (inactive),0.298,2.53 (inactive),0.666 (inactive),1.09 (inactive),0.83 (inactive),0.387,1.76 (inactive),1.44 (inactive),0.12,0.0935,-0.585,0.854,0.952,1.27,0.0391,0.668 (inactive),-0.596,-0.919,-0.226 (inactive)
O=C(NCC(F)(F)F)[C@@H]1c2ccccc2C(=O)N(Cc2cc(C(F)(F)F)cc(C(F)(F)F)c2)[C@H]1c1ccc(CO)cc1,0.648 (inactive),0.114,2.54 (inactive),0.0323 (inactive),0.473 (inactive),0.257 (inactive),0.751,0.16 (inactive),0.746 (inactive),1.11,0.964,-0.0843,1.42,-0.202,1.07,1.95,1.36 (inactive),0.801,-0.626,0.651 (inactive)
COC(=O)[C@@]1(Cc2ccc(F)cc2)[C@H]2c3cc(C(=O)N4CCCC4)n(Cc4ccc(OC(F)(F)F)cc4)c3C[C@H]2CN1C(=O)c1ccccc1,-2.47 (inactive),-0.0141,0.498 (inactive),0.851 (inactive),-0.194 (inactive),0.642 (inactive),0.0769,0.372 (inactive),0.32 (inactive),-0.51,-1.21,-0.749,0.0322,-1.04,-0.55,-0.269,-1.35 (inactive),-0.603,-0.787,-0.165 (inactive)
COCCOC(=O)N1C(=O)[C@@]2(c3cc(C#CCC(C(=O)OC)C(=O)OC)ccc31)[C@H](C(=O)N1CCc3cc(OC)c(OC)cc3C1)[C@H]1C(=O)O[C@H](c3ccccc3)[C@H](c3ccccc3)N1[C@@H]2c1ccccc1OCCO,1.25 (inactive),-0.314,2.96 (inactive),1.42 (inactive),0.358 (inactive),0.265 (inactive),-0.0797,1.48 (inactive),1.57 (inactive),0.966,0.184,0.964,-0.717,-2.22,-0.619,0.543,1.14 (inactive),-0.946,-1.05,0.853 (inactive)
COC(=O)C(CC#Cc1ccc2c(c1)[C@]1(C(=O)N2)[C@H](C(=O)N2CCCCCCC2)[C@H]2C(=O)O[C@H](c3ccccc3)[C@H](c3ccccc3)N2[C@@H]1c1ccc(OCCO)cc1)C(=O)OC,-0.215 (inactive),3.14,13.7 (active),2.51 (inactive),-5.71 (inactive),0.588 (inactive),-0.779,0.985 (inactive),0.827 (inactive),1.6,-0.369,0.231,0.0259,-0.236,0.164,-0.738,-2.32 (inactive),-1.04,-1.44,1.29 (inactive)
[N-]=[N+]=NCc1ccccc1[C@H]1OC(c2ccc(OCCCO)cc2)=N[C@@]1(Cc1ccccc1N=[N+]=[N-])C(=O)O,-1.17 (inactive),0.479,22.2 (active),3.83 (inactive),0.0591 (inactive),0.395 (inactive),-0.314,0.831 (inactive),0.982 (inactive),1.51,-0.374,-1.69,0.312,-0.934,-0.984,-2.04,0.0914 (inactive),-0.763,-0.596,0.216 (inactive)
C=CC[C@H](O)c1ccc(O)c2ccccc12,0.675 (inactive),-0.0163,1.28 (inactive),0.439 (inactive),0.168 (inactive),0.45 (inactive),-0.323,-5.36 (inactive),-1.98 (inactive),1.42,0.902,-0.0385,-0.817,-2.84,-3.71,-2.13,0.241 (inactive),-0.752,-1.71,-0.409 (inactive)
CCCCC(=C=CC[C@@H](O)c1ccccc1OCCO)C[C@@H](O)c1ccccn1,0.142 (inactive),-0.0192,11.3 (active),1.51 (inactive),1.02 (inactive),0.894 (inactive),-0.261,1.32 (inactive),-0.281 (inactive),-1.41,-0.158,-0.48,0.242,-0.35,-0.84,-0.16,0.341 (inactive),0.495,-0.179,0.756 (inactive)
CCOC(=O)C[C@H]1[C@H](OC(=O)c2cc3ccccc3oc2=O)[C@@H](NC(=O)c2ccc(-c3ccccc3)cc2)c2cc(OCCCO)ccc2N1C(=O)Cc1ccc(OC)cc1,-0.601 (inactive),-0.0162,20.3 (active),5.12 (inactive),0.557 (inactive),1.04 (inactive),-0.192,1.38 (inactive),1.08 (inactive),1.23,-0.382,1,0.0719,0.17,-0.84,-0.0623,-1.08 (inactive),-0.97,-0.0508,0.0573 (inactive)
CN(C)CCCCCCNC(=O)[C@@H]1C[C@@H]2C(=O)N[C@@H](CCCC[N+](C)(C)C)C(=O)N2[C@@H]1c1cccc(OCCO)c1,1.44 (inactive),0.0651,5.12 (inactive),-0.16 (inactive),1.47 (inactive),-1.04 (inactive),2.66,-0.0444 (inactive),0.249 (inactive),1.55,-0.188,-0.015,0.413,0.232,0.799,1.37,-0.225 (inactive),-0.567,0.0992,-0.646 (inactive)
COc1ccc([Si](C)(C)[C@H]2[C@H](CC(=O)N3CCC[C@H]3CO)O[C@@]3(C(=O)N(C)c4ccccc43)[C@@H]2C)cc1,-0.716 (inactive),-0.0143,0.577 (inactive),0.225 (inactive),-0.0347 (inactive),0.423 (inactive),-0.0454,1.4 (inactive),1.46 (inactive),1.86,0.183,-0.522,0.233,0.0008,0.143,-1.03,-0.223 (inactive),0.812,-0.265,-0.394 (inactive)
CCOC(=O)C=C1C[C@@H](c2cccc([N+](=O)[O-])c2)O[C@@H](c2cccc([N+](=O)[O-])c2)O1,-0.546 (inactive),1.21,1.65 (inactive),1.11 (inactive),-0.481 (inactive),0.66 (inactive),-0.125,0.325 (inactive),0.481 (inactive),1.28,-0.865,-0.477,0.177,-0.71,-0.588,3.97,0.94 (inactive),0.779,-0.351,1.44 (inactive)
O=C1NC(=O)C2C1C=CC(C(O)C(O)CO)N2Nc1ccccn1 (stereo not given),-0.0393 (inactive),0.586,0.0087 (inactive),0.0339 (inactive),-0.489 (inactive),-0.145 (inactive),1.14,-0.193 (inactive),-0.921 (inactive),-0.339,0.159,-0.28,2.19,0.434,0.476,0.361,0.117 (inactive),-0.627,0.123,-1.65 (inactive)
CCN1C(=O)C2CC(=O)C3C(CN(S(=O)(=O)c4ccc(C)cc4)C3c3ccc(C)cc3)C2C1=O (stereo not given),0.344 (inactive),-0.0967,1.04 (inactive),0.804 (inactive),0.135 (inactive),0.609 (inactive),-0.0511,-0.374 (inactive),-0.0929 (inactive),-0.525,0.159,-0.902,0.118,1.03,0.0667,-0.167,-0.00388 (inactive),-0.129,-1.25,-0.064 (inactive)
Cc1ccc(S[C@]2(C(=O)NC(C)C)CC(=O)N(Cc3ccccc3)[C@@H]2c2ccc(CO)cc2)cc1,1.33 (inactive),0.082,1.66 (inactive),-0.709 (inactive),-0.379 (inactive),-0.581 (inactive),1.46,-0.101 (inactive),0.0692 (inactive),-0.771,1.72,-0.089,1.15,0.0456,1.23,1.18,0.391 (inactive),0.135,-0.177,-0.3 (inactive)
CCCCC(=C=CC[C@H](O)c1ccccc1OCCO)CCO,-0.0046 (inactive),-0.245,4.53 (inactive),0.626 (inactive),-0.0542 (inactive),0.331 (inactive),-0.401,-0.732 (inactive),-0.145 (inactive),-1.55,-0.341,-0.358,0.285,-0.0455,-0.857,-0.95,0.101 (inactive),-0.193,-0.434,0.356 (inactive)
CC(C)(C)OC(=O)CC[C@]1(C(N)=O)N=C(c2ccc(OCCCO)cc2)O[C@H]1c1ccccc1N=[N+]=[N-],0.831 (inactive),0.267,30.5 (active),32.4 (active),0.697 (inactive),2.48 (inactive),-0.3,-0.285 (inactive),0.324 (inactive),-1.19,-0.263,-0.251,0.934,0.381,0.882,-0.445,-0.109 (inactive),-0.132,-1,0.066 (inactive)
COC(=O)c1c2oc(c1C(=O)OC)C(=O)N[C@H](Cc1ccccc1)Cn1cc(nn1)C1(CCCCC1)NC(=O)N[C@H](CO)CC2,2.53 (inactive),-0.104,0.96 (inactive),0.166 (inactive),0.789 (inactive),0.286 (inactive),0.274,-0.0295 (inactive),1.77 (inactive),0.431,0.78,0.705,0.286,0.977,0.943,0.381,0.621 (inactive),-0.662,-1.2,-0.547 (inactive)
